Test results as given in PubChem BioAssay (NCATS).
Records with an inconclusive call do not appear. Activity calls are given as the source filed them. Calls come from the whole dose curve; as a rule, active = well fitted inhibition curve with a large enough effect; inconclusive = small, poorly fitted or top-dose-only effect; inactive = flat fitted curve, though single readings scatter.

Columns and labels:
Assay in all cases: Cytotoxic Profiling of Annotated Libraries Using Quantitative High-Throughput Screening (AID 1296008); note: nearly all actives have a fitted effect of over 60% in size
Settings in all cases: Five cell lines viability, CellTiter-Glo ATP luminescence, 48-72 h; max response: hits give low values
CRL-7250 = normal cell line; test system: CRL-7250
Procedure, shortened: (§1)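 Cells exposed to compounds for 48 or 72 hr at 37 degrees Celsius. Viability read as ATP-coupled luminescence with CellTiter-Glo after 10 min at room temperature.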

HEK293 = test system: HEK293
Procedure, shortened: as §1

HaCat = test system: HaCat
Procedure, shortened: as §1

KB-3-1 = test system: KB-3-1
Procedure, shortened: as §1

NIH3T3 = test system: NIH3T3
Procedure, shortened: as §1
% is set by controls: 0 for no effect and ±100 for the full control effect; potency is the fitted concentration of half-maximal effect.

C=CC(C)(CC/C=C(\C)C(=O)OC)OC1OC(COC(=O)CC(C)(O)CC(=O)O)C(OC2OC(CO)C(O)C(O)C2O)C(O)C1O (stereo not given)
inactive: outcome (CRL-7250) | max response (HEK293) -1.61% | max response (HaCat) -0.66% | outcome (KB-3-1) | max response (NIH3T3) 2.15%

C=C1C(O)C[C@@H]2C(C(=O)O)=CO[C@@H](O[C@@H]3O[C@H](CO)[C@@H](O)[C@H](O)[C@H]3OC(=O)c3ccc(O)cc3)[C@H]12 (stereo not given in full)
inactive: max response (CRL-7250) -1.69% | max response (HEK293) -0.967% | max response (HaCat) 0.151% | outcome (KB-3-1) | max response (NIH3T3) 4.25%

CC1=CC(=O)C2(OC3OC(C)C(O)C(OC(=O)/C=C/c4ccccc4)C3O)C=COC(OC3OC(CO)C(O)C(O)C3O)C12 (stereo not given)
inactive: max response (CRL-7250) -3.56% | max response (HEK293) -0.0394% | max response (HaCat) 2.65% | max response (KB-3-1) 7.12% | max response (NIH3T3) 3.5%

CC(O)(CC(=O)O)CC(=O)OCc1ccc(O[C@@H]2O[C@H](CO)[C@@H](O)[C@H](O)[C@H]2O)cc1 (stereo not given in full)
inactive: outcome (CRL-7250) | max response (HEK293) -1.35% | max response (HaCat) 1.6% | outcome (KB-3-1) | max response (NIH3T3) -5.49%

CC(C)=CCC/C(C)=C/CO[C@@H]1O[C@H](CO)[C@@H](OC(=O)/C=C/c2ccc(O)cc2)[C@H](O[C@@H]2O[C@@H](C)[C@H](O)[C@@H](O)[C@H]2O)[C@H]1O
inactive: max response (CRL-7250) 0.478% | max response (HEK293) 1.83% | max response (HaCat) -28.8% | outcome (KB-3-1) | max response (NIH3T3) -7.03%

C/C=C/C=C/[C@@H]1O[C@](O)([C@H](CC)C(=O)NC/C=C/C=C(\C)[C@@H](OC)[C@@H](C)C2OC(/C=C/C=C/C=C(\C)C(=O)c3c(O)cc[nH]c3=O)[C@H](O)[C@@H]2O)[C@H](O)[C@H](O)C1(C)C (stereo not given in full)
inactive: max response (CRL-7250) 2.59% | max response (HEK293) 1.43% | max response (HaCat) -11.5% | max response (KB-3-1) 2.01% | max response (NIH3T3) -4.29%

CC(C)[C@@H]1C(=O)N(S(C)(=O)=O)[C@@H]2CCN(C(=O)/C=C/CN3CCCCC3)[C@H]21
inactive: outcome (CRL-7250) | max response (HEK293) -1.35% | max response (HaCat) -0.855% | max response (KB-3-1) 5.42% | max response (NIH3T3) 1.85%

CC(C)(F)C[C@@H](N[C@@H](c1ccc(-c2ccc(S(C)(=O)=O)cc2)cc1)C(F)(F)F)C(=O)NC1(C#N)CC1
inactive: max response (CRL-7250) 0.789% | max response (HEK293) -10.4% | max response (HaCat) -33% | outcome (KB-3-1) | max response (NIH3T3) -4.72%

COC(=O)C(C)C1CCC2(C)C(=O)C=CC(C)(O)C2C1O (stereo not given)
inactive: outcome (CRL-7250) | max response (HEK293) -6.36% | max response (HaCat) 4.7% | outcome (KB-3-1) | max response (NIH3T3) 2.97%

Cc1ccc(F)cc1C(=O)Nc1ccc(C(=O)N2Cc3cccn3Cc3ccccc32)c(Cl)c1
inactive: max response (CRL-7250) -11.2% | max response (HaCat) -26.5% | max response (KB-3-1) -16% | max response (NIH3T3) -21.1%
active: Potency (HEK293) 9.2 µM

COC1C(=O)CCC2(CO2)C1(O)C1(C)OC1CC=C(C)C (stereo not given)
inactive: max response (CRL-7250) -21.3% | max response (HEK293) -34.7% | max response (HaCat) -2.7% | max response (KB-3-1) 6.79% | max response (NIH3T3) -14.1%

O=C(Nc1ccc(S(=O)(=O)Nc2ccccc2Cl)c(Cl)c1)c1ccccn1
inactive: max response (CRL-7250) 0.561% | max response (HEK293) -10.8% | max response (HaCat) -15.8% | max response (KB-3-1) -5.44% | max response (NIH3T3) -3.89%

COc1cc2c(cc1OC)[C@@H]1[C@H](O)[C@@H](OC)C=C3CCN(C2)[C@H]31
inactive: max response (HaCat) -24.8%
active: Potency (CRL-7250) 12.8 µM | Potency (HEK293) 4.53 µM | Potency (KB-3-1) 7.18 µM | Potency (NIH3T3) 3.6 µM

C[C@@H]1O[C@@H](O[C@H]2[C@H](O[C@H]3[C@H](O[C@H]4CC[C@@]5(C)C(CC[C@]6(C)C5CC=C5[C@@H]7CC(C)(C)CC[C@]7(C(=O)O[C@@H]7O[C@H](CO)[C@@H](O[C@@H]8O[C@@H](C)[C@H](O)[C@@H](O)[C@H]8O)[C@H](O)[C@H]7O)CC[C@]56C)C4(C)C)OC[C@H](O)[C@@H]3O)O[C@H](CO)[C@@H](O)[C@@H]2O)[C@H](O)[C@H](O)[C@H]1O (stereo not given in full)
inactive: max response (CRL-7250) -33.4% | max response (HEK293) -93.1% | max response (HaCat) 4.4% | outcome (KB-3-1) | max response (NIH3T3) 0.585%

CC(=O)O[C@H]1CC(C)(C)CC2[C@@]13[C@H](O)C[C@]1(C)[C@@]2(CCC2[C@@]4(C)CC[C@H](O[C@@H]5OC[C@H](O[C@@H]6O[C@H](CO)[C@@H](O)[C@H](O)[C@H]6O[C@@H]6OC[C@@H](O)[C@H](O)[C@H]6O)[C@H](O)[C@H]5O[C@@H]5O[C@H](CO)[C@@H](O)[C@H](O)[C@H]5O)C(C)(C)C4CC[C@]21C)O[C@@H]3O (stereo not given in full)
active: Potency (CRL-7250) 2.46 µM | Potency (HEK293) 1.95 µM | Potency (HaCat) 3.48 µM | Potency (NIH3T3) 2.76 µM
inactive: max response (KB-3-1) -24.8%

C=C[C@]1(C)C[C@H](O)[C@@H]2[C@H](OC(=O)[C@@H]2C)C1/C(C)=C/O[C@@H]1O[C@H](CO)[C@@H](O)[C@H](O)[C@H]1O (stereo not given in full)
inactive: max response (CRL-7250) -0.594% | max response (HEK293) -0.606% | max response (HaCat) -9.44% | max response (KB-3-1) 0.273% | max response (NIH3T3) -22.7%

C=C1CC2C(C)(CCC(=O)O)C(C(C)(C)O)CCC2(C)C2C(=O)OC(C)(C(=O)OC)C(=O)C12C (stereo not given)
inactive: max response (CRL-7250) -2.01% | max response (HEK293) 3.75% | max response (HaCat) 4.3% | outcome (KB-3-1) | max response (NIH3T3) -2.52%

C[C@@H]1C[C@@H](O)[C@@]23CO[C@@H](O)[C@@H]2CCC[C@@H]3[C@@]12C[C@@H](c1ccoc1)OC2=O
inactive: max response (CRL-7250) 0.0668% | max response (HEK293) -9.22% | max response (HaCat) -27.9% | max response (KB-3-1) 7.75% | max response (NIH3T3) 4.21%

C[C@@H]1CN(Cc2ncccn2)C[C@H]1c1nc2c(cnn2C2CCOCC2)c(=O)[nH]1
inactive: max response (CRL-7250) 1.7% | max response (HEK293) -4.3% | max response (HaCat) 0.321% | max response (KB-3-1) -1.41% | max response (NIH3T3) -4.05%

C/C=C1\[C@H](O[C@@H]2O[C@H](CO)[C@@H](O)[C@H](O)[C@H]2O)OC=C(C(=O)OC)[C@H]1CC(=O)OC[C@H]1O[C@@H](OCCc2ccc(O)cc2)[C@H](O)[C@@H](O)[C@@H]1O
inactive: max response (CRL-7250) -9.74% | max response (HEK293) 0.429% | max response (HaCat) -4.08% | max response (KB-3-1) 1.44% | max response (NIH3T3) -11.8%

COC(=O)C1(C)CCC2(C(=O)O)CCC3(C)C(=CCC4C5(C)CC(O)C(OC6OCC(O)C(O)C6O)C(C)(CO)C5CCC43C)C2C1 (stereo not given)
inactive: max response (CRL-7250) 3.48% | max response (HEK293) 0.887% | max response (HaCat) -27.2% | max response (KB-3-1) 9.85% | max response (NIH3T3) -9.3%

[N-]=[N+]=N[C@]1(CO)O[C@@H](n2ccc(=O)[nH]c2=O)[C@@H](O)[C@@H]1O
inactive: max response (CRL-7250) 0.828% | max response (HEK293) -4.49% | max response (HaCat) 4.64% | outcome (KB-3-1) | max response (NIH3T3) -4.26%

O=C(Nc1ccn[nH]1)c1c(F)cccc1F
inactive: outcome (CRL-7250) | max response (HEK293) 4.81% | max response (HaCat) -3.04% | outcome (KB-3-1) | max response (NIH3T3) 3.6%

C/C=C1\[C@H](OC2OC(COC3OC(CO)C(O)C(O)C3O)C(O)C(O)C2O)OC=C(C(=O)OC)[C@H]1CC(=O)OCCc1ccc(O)cc1 (stereo not given in full)
inactive: max response (CRL-7250) -3.04% | max response (HEK293) -70.9% | max response (HaCat) -0.414% | max response (KB-3-1) 2.72% | max response (NIH3T3) -38.2%

COc1ccc(/C=C/C(=O)O[C@@H]2[C@@H](O)[C@H](C)O[C@@H](O[C@H]3[C@@H]4C=CO[C@@H](O[C@H]5O[C@@H](CO)[C@H](O)[C@@H](O)[C@@H]5O)[C@@H]4[C@@]4(CO)O[C@@H]34)[C@@H]2OC(C)=O)cc1
inactive: max response (CRL-7250) -2.4% | max response (HEK293) 0.0012% | max response (HaCat) 3.75% | max response (KB-3-1) 9.04% | max response (NIH3T3) 1.61%

CC(O)CO[C@@H]1O[C@H](CO)[C@@H](O)[C@H](O)[C@H]1O (stereo not given in full)
inactive: max response (CRL-7250) -3.19% | max response (HEK293) -61.7% | max response (HaCat) -15.1% | outcome (KB-3-1) | max response (NIH3T3) 0.151%

COc1cc(O)c([C@@H](CC(=O)N2CC(C)CC(C)C2)c2ccc3c(c2)OCO3)c(OC)c1 (stereo not given in full)
inactive: max response (CRL-7250) -6.18% | max response (HEK293) -5.89% | max response (HaCat) -11.1% | max response (KB-3-1) -2.57% | max response (NIH3T3) -1.6%

COc1ccc(C(O)C(C)OC2OC(CO)C(O)C(O)C2O)cc1 (stereo not given)
inactive: max response (CRL-7250) -9.11% | max response (HEK293) 0.525% | max response (HaCat) 1.16% | outcome (KB-3-1) | max response (NIH3T3) -2.23%

CCC(CC)C(=O)Nc1sc2c(c1C#N)CCC(C(C)(C)CC)C2 (stereo not given)
active: Potency (HEK293) 23.1 µM
inactive: outcome (CRL-7250) | max response (HaCat) 1.75% | max response (KB-3-1) -9.22% | max response (NIH3T3) 3.55%

C[C@@H]1CC[C@]2(C(=O)OC3OC(CO)C(O)C(O)C3O)CC[C@]3(C)C(=CCC4[C@@]5(C)CC[C@H](O)[C@](C)(C(=O)O)C5CC[C@]43C)C2[C@]1(C)O (stereo not given in full)
inactive: outcome (CRL-7250) | max response (HEK293) -6.18% | max response (HaCat) -8.63% | max response (KB-3-1) 4.37% | max response (NIH3T3) -0.137%

CC(=O)OC1C(OC(=O)c2ccccc2)C2C(C)(C)CC(=O)CC2(C)C23CCC(C)(C2)C(O)CC13 (stereo not given)
inactive: max response (CRL-7250) -5.07% | max response (HEK293) -15.7% | max response (HaCat) 1.97% | max response (KB-3-1) -13.9% | max response (NIH3T3) -5.55%

CN(c1ccccc1CNc1nc(Nc2ccc3c(c2)CC(=O)N3)ncc1C(F)(F)F)S(C)(=O)=O
active: Potency (CRL-7250) 16.4 µM | Potency (HEK293) 2.31 µM | Potency (HaCat) 8.2 µM | Potency (KB-3-1) 6.51 µM | Potency (NIH3T3) 5.8 µM

CC1OC(OC2C(C)OC(OC3C(OC(=O)C45CCC(C)(C)CC4C4=CCC6C7(C)CCC(OC8OC(C(=O)O)C(O)C(O)C8OC8OC(CO)C(O)C(OC9OC(C)C(O)C(O)C9O)C8O)C(C)(CO)C7CCC6(C)C4(C)CC5)OC(CO)C(O)C3O)C(O)C2O)C(O)C(O)C1O (stereo not given)
inactive: max response (CRL-7250) 3.83% | max response (HEK293) 1.99% | max response (HaCat) -14.7% | outcome (KB-3-1) | max response (NIH3T3) -18.1%
